Screening data: PubChem BioAssay, National Center for Advancing Translational Sciences (NCATS)
Shiga toxin inh: A qHTS for Small Molecule Inhibitors of Shiga Toxin; Vero cells, Shiga toxin protein synthesis inhibition reporter; inhibition, % at 38.7 µM; 290,000 tested, 9.2% active; AID 2315, 2010; in the data active = inhibition mostly above about 28%, no sharp cut-off; inactive = mostly below about 43%; note: 0% is about no effect
CHX counter: Cycloheximide Counterscreen for Small Molecule Inhibitors of Shiga Toxin; cell reporter, cycloheximide protein synthesis inhibition counterscreen; max response, %; 300,000 tested, 12% active; in the data active = max response mostly above about 13%, no sharp cut-off; inactive = mostly below about 14%; note: read at 38.3 µM for the half of the compounds with a filed dose; 0% is about no effect
NS1 function inh: qHTS Assay for Inhibitors of Influenza NS1 Protein Function. Potency, µM (top dose mostly 46.1 µM), without a hit: at the highest dose activity, positive = more growth. 270,000 tested, 0.4% active; calls by dose curve; note: potency is the fitted concentration of half-maximal effect; actives are rising curves; nearly all actives have a fitted effect of over 50% in size
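Compounds were scored for reversing the slow growth caused by influenza A NS1 in S. cerevisiae, measured by optical density at 600 nm. Assay medium contained 2% galactose at pH 6.0; NS1-free yeast of the same strain were the positive control.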
Pf growth 48h: Primary qHTS for delayed death inhibitors of the malarial parasite plastid, 48 hour incubation | Potency, µM (titrated, usually from 28.7 µM), inactives show top-dose activity change, negative = inhibition, most hits filed as inhibitors | P. falciparum luciferase growth in erythrocytes, 48 h | 310,000 tested, 5.9% active | AID 504832, 2011; note: potency is the fitted concentration of half-maximal effect; % is set by controls: 0 for no effect and ±100 for the full control effect
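Parasite viability was followed by luminescence of a genomically integrated firefly luciferase. Cultures held 0.1% parasitemia at 2% hematocrit (final), incubated under 5% CO2 at 37 C.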
Pf growth 96h: Primary qHTS for delayed death inhibitors of the malarial parasite plastid, 96 hour incubation. P. falciparum luciferase reporter growth, 96 h. Potency, µM (top dose mostly 28.7 µM), without a hit: at the top dose activity change, negative = inhibition, actives largely listed as inhibitors. 320,000 tested, 6.9% active; note: potency is the fitted concentration of half-maximal effect; % is set by controls: 0 for no effect and ±100 for the full control effect
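Luminescence readout: decreased luciferase signal marks inhibited growth of reporter-expressing P. falciparum in infected red cells (2% hematocrit, 0.05% parasitemia final), exposed to compound two generations (96 h, 37 C, 5% CO2).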
* = called active by the depositor; i = inactive; ? = inconclusive; nt = no result given. Compounds with a hit are over-represented: about 21% of the library has one in this group of screens. Unless noted, calls come from the whole dose curve; as a rule, active = well fitted inhibition curve with a large enough effect; inconclusive = small, poorly fitted or top-dose-only effect, or another doubt; inactive = no such curve, though single readings can be large or run the other way.

SMILES | Shiga toxin inh | CHX counter | NS1 function inh | Pf growth 48h | Pf growth 96h
O=C(Nc1ccccc1N1CCOCC1)c1cccc2c(Br)cccc12 | 8 | 9 | 8% | nt | -21%
CN(Cc1ccccc1)C(=C(Cl)Cl)/C(=C1/NCCN1Cc1ccc(Cl)nc1)[N+](=O)[O-] | -15 | -4 | -13% | nt | 9.3µM*
O=c1[nH]c2cc3c(cc2cc1CN(CCO)S(=O)(=O)c1ccccc1Cl)OCCO3 | -11 | -6 | -9% | nt | 0.66µM*
CC(C)(C)c1ccc(C(=O)/C(C#N)=C/c2cccs2)cc1 | 73* | 33* | 0% | 4% | -21%
COCc1cc(C)n(CC(=O)Nc2ccc(N3CCOCC3)cc2)c(=O)c1C#N | nt | nt | nt | 32% | ?
O=C(NC1CCN(C(=S)NCc2ccco2)CC1)NC12CC3CC(CC(C3)C1)C2 | -12 | -3 | 8% | ? | ?
COCC(=O)Nc1ccc(OCc2ccccc2)cc1 | 61* | 38* | 7% | 46% | -1%
O=[N+]([O-])c1ccc(CNc2ccc(F)cc2)s1 | -10 | -1 | -27% | -17% | -21%
C/C(=N\NC(=O)c1ccc(Cl)cc1)c1cccnc1 | 44 | 29* | -3% | 110% | 18%
CCOc1ccc(N(CC(=O)N/N=C/c2cccnc2)S(C)(=O)=O)cc1 | -20 | 5 | nt | 0% | 4%
Fc1cccc(Nc2ncnc3c2cnn3-c2ccccc2)c1 | 80* | 30* | -45% | 52% | 38%
CC(C)(C)c1csc(CS(=O)(=O)c2ccccn2)n1 | 88* | 24* | 4% | 0% | 3%
Cc1ccc(NC(=O)c2cccnc2)cc1C | nt | 19* | -19% | 95% | ?
COc1ccc(NC(=O)C/C(C)=N/NC(=O)C2CCCCC2)c([N+](=O)[O-])c1 | 8 | 7 | 6% | 31% | 10µM*
CC(C)N=C1NN=C(c2cccs2)CS1 | 54* | 35* | nt | 450% | 102%
COc1ccccc1NC(=O)N1CCC(c2nc3cc(C)c(C)cc3[nH]2)CC1 | 6 | 12 | -11% | ? | 46%
CC(=O)Nc1ccc(N(C(=O)Cc2cccs2)C(C(=O)NC2CCCC2)c2ccncc2)cc1 (configuration not stated) | -8 | -5 | -7% | -64% | ?
CCc1ccc(NC(=O)CSc2nc(=O)n(CCCN3CCOCC3)c3c2CCCC3)cc1 | nt | nt | nt | 9.3µM* | ?
CC(=O)n1c2ccccc2c2nc(NC(C)C)sc21 | 22 | 16* | -171% | nt | 7%
COc1ccc(C(CNC(=O)c2ccc(Cl)c(S(=O)(=O)N3CCCC3)c2)N2CCCC2)cc1 (configuration not stated) | nt | nt | nt | 13µM* | 7.4µM*
O=C(Cn1ncc2c3ccccc3n(Cc3cccc(Cl)c3)c2c1=O)N1CCC2(CC1)OCCO2 | -28 | -5 | ? | 4.1µM* | 4.7µM*
CCCSc1nsc(NC(=O)CCC)n1 | 104* | 37* | nt | i | 3.7µM*
COc1cc(/C=N/Nc2nncn2N)ccc1OCc1c(C)no[n+]1[O-] | 25 | 13* | 1% | ? | ?
COc1ccc(-c2c(C#Cc3ccsc3)c3cc(-c4ccc(OC)c(F)c4)ccc3n2C)cc1 | nt | nt | nt | 0% | ?
O=C(NCc1ccccn1)C1CCN(Cc2cccc(OCc3ccccc3)c2)CC1 | -5 | -2 | -11% | -6% | ?
SMILES | Shiga toxin inh | CHX counter | NS1 function inh | Pf growth 48h | Pf growth 96h
Cc1cccc(C)c1NC(=O)C(c1ccc(Cl)cc1Cl)N1CCCCC1 (configuration not stated) | -11 | -2 | -8% | ? | ?
O=C(CSc1ccccc1)NCc1ccc(F)cc1 | 80* | 40* | -6% | 85% | 5%
Cc1cc(N(C(=O)c2ccco2)C(C(=O)NC2CCCCC2)c2ccccc2)ccc1-n1cnnn1 (configuration not stated) | 60 | 5 | -15% | 9.3µM* | nt
NC(=O)COc1ccc(NC(=O)OCc2ccccc2)cc1 | 36* | 24* | -9% | 85% | nt
CCC(=O)c1ccc(OCC(=O)OCC(=O)NCCC2=CCCCC2)cc1 | nt | nt | nt | 10% | -1%
CCOc1ccc(Br)cc1S(=O)(=O)Nc1nc(CN2CCOCC2)nc2sc(C)c(C)c12 | -12 | -2 | 7% | -1% | 1%
O=Cc1ccc(-c2cc(Cl)ccc2Cl)[nH]1 | 15 | 7 | -8% | -2% | 6%
N#C/C(=C\c1coc2ccccc2c1=O)C(N)=S | 0 | 11 | nt | 19% | ?
O=C(COC(=O)c1cc(-c2cccs2)nc2ccccc12)NCc1ccco1 | 90* | 29* | 2% | 5% | 9%
COc1ccc(CCN2CN(S(=O)(=O)c3ccccc3)c3nc4ccccc4nc32)cc1 | -10 | 2 | 11% | 12µM* | 10µM*
COC(=O)c1c(NC(=O)c2nn(C)cc2Cl)sc2c1CCCC2 | 29 | 0 | -4% | -8% | ?
O=C1c2ccccc2-c2nc3ccccc3cc21 | 69* | 34* | -48% | 160% | -4%
COc1ccccc1C(=O)Nc1cc(Cl)ccc1-n1cncn1 | 5 | 3 | -3% | ? | ?
O=C(CCn1c(=O)oc2ccccc21)N1CCN(C(c2ccccc2)c2ccccc2)CC1 | -2 | -5 | -45% | 5.9µM* | 31%
CCOC(=O)CC1(NC(=O)c2cc(COc3ccc(F)c(F)c3)on2)CCCCC1 | -5 | 1 | -39% | -15% | 27%
CCOc1ccc(N(CC(=O)Nc2ccc(C)cc2)S(C)(=O)=O)cc1 | 66* | 37* | 22% | 92% | ?
C/C(=N\NC(=O)c1ccc(Cl)cc1)c1cccc(NC(=O)c2cccnc2)c1 | 45* | 38* | 0% | 61% | -2%
CNC(=O)Cn1ncc2c(C)n(Cc3ccc(C)cc3)c(C)c2c1=O | -8 | -2 | 2% | -16% | 33%
CCn1c(SCC(=O)Nc2cc(C)on2)nc2c(c1=O)SC(C)C2 (configuration not stated) | -15 | 1 | -5% | ? | nt
COc1ccc(OCC(=O)Nc2cccc(-c3nc4ccccc4o3)c2)cc1 | 123* | 45* | 16% | 1% | ?
COc1cccc(OC)c1C(=O)NC(=S)Nc1cc(-c2nc3ccccc3[nH]2)ccc1Cl | 44 | 10 | 16% | 4.1µM* | ?
COc1cc(CNCCN2CCOCC2)ccc1OCc1cccc(Cl)c1 | -6 | 6 | -5% | nt | 12µM*
Cc1ccc(NC(=O)c2cc(C)nc3ccccc23)c(Br)c1 | nt | -3 | -24% | 0% | -28%
COC(=O)/C(=C(/F)Sc1cc(C)c(O)c(C)c1)C(F)(F)F | -6 | 8 | -36% | 9.3µM* | nt
Cc1ccc(OCc2nc(-c3cccnc3)no2)cc1C | 73* | 25* | -39% | 19% | 0.41µM*
C/C(=N\N1CCN(C2c3ccccc3-c3ccccc32)CC1)c1cccnc1 | -14 | -2 | ? | ? | -24%
CCOc1ccc(NC(=O)C2CCN(S(=O)(=O)c3c(C)noc3C)CC2)cc1 | -5 | -2 | 3% | -1% | 7.4µM*
C=CCn1c(-c2ccc(C)cc2)nc2ccccc21 | 26 | 9 | -156% | nt | -12%
